This note sets out measurements from article PMC5869772, “Quantitative profiling of BATF family proteins/JUNB/IRF hetero-trimers using Spec-seq”.

In this assay the target is T1, BATF3;JUNB (human;human, UniProt Q9NR55;P17275 1-127;148-347, |).
T1 sequence 1: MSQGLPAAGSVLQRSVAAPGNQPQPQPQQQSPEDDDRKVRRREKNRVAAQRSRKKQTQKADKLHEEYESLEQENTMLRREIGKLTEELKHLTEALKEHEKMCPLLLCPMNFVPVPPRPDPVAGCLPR
T1 sequence 2: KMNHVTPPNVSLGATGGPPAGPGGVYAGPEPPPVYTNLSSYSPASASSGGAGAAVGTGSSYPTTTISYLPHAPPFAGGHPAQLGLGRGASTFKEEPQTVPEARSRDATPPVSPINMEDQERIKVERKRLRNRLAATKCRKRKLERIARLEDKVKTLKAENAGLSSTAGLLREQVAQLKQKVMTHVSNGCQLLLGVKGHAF
Nature of the assay: Spec-seq (EMSA and sequencing of bound and unbound bands); 100 nM BATFx-JUNB, 1 uM dsDNA library, 50 mM K acetate, 20 mM Tris-acetate, 10 mM Mg acetate, 100 ug/ml BSA, pH 7.9, 10% glycerol, 30 min on ice; native 9% PAGE at 4 C; low values mean tight binding. To be noted: protein: recombinant;recombinant; tags: N-terminal mCherry-TEV, cleaved off;C-terminal 6His; copies: 1;1; dsDNA, one strand shown. The gist of the method:
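The protein, at 100 nM, was incubated with 1 μM double-stranded degenerate DNA library for 30 min on ice in NEB Cutsmart buffer with 10% glycerol, then resolved by native 9% PAGE at 4 °C. Excised bound and unbound bands were PCR-barcoded and Illumina-sequenced, and each sequence's relative binding energy in kT is −ln of its bound/unbound read-count ratio.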
For orientation: In EMSA bound probe runs differently from free probe, usually more slowly.
As to “GATAGTCTCATTTTCACCCCGTGAAATGAGTTAGTTGTTCCATTACAGTATCTGT”, the binding signal was found to be 0.772 kT. In the case of “GATAGTCTCATTTTCACCCCGTGAAATGACTCACTTGTTCCATTACAGTATCTGT”, the binding signal was -0.943 kT.

On to “GATAGTCTCATTTTCACCCCGTGAAAGGACGTCATTGTTCCATTACAGTATCTGT”, for which the binding signal is -0.474 kT. On to “GATAGTCTCATTTTCACCCCGTGAAATGACTTAGTTGTTCCATTACAGTATCTGT”, for which the binding signal stood at 0.28 kT.

With “GATAGTCTCATTTTCACCCCGTGAAATGAGCCACTTGTTCCATTACAGTATCTGT”, the binding signal was 1.15 kT. On to “GATAGTCTCATTTTCACCCCGTGAAATGAGTCGCTTGTTCCATTACAGTATCTGT”, for which the binding signal amounted to 0.711 kT. Regarding “GATAGTCTCATTTTCACCCCGTGAAATGAGTCTCTTGTTCCATTACAGTATCTGT”, the binding signal worked out at 0.936 kT. Take “GATAGTCTCATTTTCACCCCGTGAAATGAGTCATTTGTTCCATTACAGTATCTGT”: the binding signal is -1.42 kT. To “GATAGTCTCATTTTCACCCCGTGAAATGGCTCATTTGTTCCATTACAGTATCTGT” belongs 0.838 kT.

Take “GATAGTCTCATTTTCACCCCGTGAAATTACTCATTTGTTCCATTACAGTATCTGT”: the binding signal is -0.827 kT. On to “GATAGTCTCATTTTCACCCCGTGAAATGACTCGTTTGTTCCATTACAGTATCTGT”, for which the binding signal was determined as 0.243 kT.

As for “GATAGTCTCATTTTCACCCCGTGAAATGAGTCCCTTGTTCCATTACAGTATCTGT”, the binding signal stood at 1.03 kT.

Regarding “GATAGTCTCATTTTCACCCCGTGAAATGACGTGATTGTTCCATTACAGTATCTGT”, the binding signal is -1.06 kT. Regarding “GATAGTCTCATTTTCACCCCGTGAAATGACTCGATTGTTCCATTACAGTATCTGT”, the binding signal was determined as 0.109 kT. “GATAGTCTCATTTTCACCCCGTGAAATGTCTCATTTGTTCCATTACAGTATCTGT”: the binding signal amounted to 0.725 kT.
